Measurements taken from PubChem BioAssay.
Results filed as inconclusive are left out. Calls of active or inactive are those of the source.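 Rule for the calls, unless noted: active = RAM network inhibition above 8.4% in each of two replicates, 3 SD over the compound average; inconclusive = above 8.4% inhibition in only one replicate; inactive = 8.4% inhibition or less in each replicate.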

Columns and labels:
[1] = Her2 expression decrease, cell viability multiplex – SKBR3 breast tumor cells, AlphaScreen, ATP viability, primary screen (AID 461;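 active = Her2 level under about 52% in both replicate screens, with viability over 70% of control, limit read from the data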;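 for Her2 level: lower value means less Her2 protein in the cells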;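 for viability: percent of carrier control wells set as 100% viability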); conditions: SKBR3 Her2 protein level, 18-24 h, measured here: SKBR3 viability, ATP luminescence, at 10 µM
[2] = biological target: Receptor tyrosine-protein kinase erbB-2 (Homo sapiens) (UniProt P04626); test: as above; conditions: 18-24 h, at 10 µM, stronger effect = lower value
[3] = reduced viability of SK-BR-3 breast cancer cells – cell-based, 24 h, human, pilot screen (AID 572;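 active = viability at or below 10% of carrier control in both of two separate runs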;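 note: compound exposure lasted between 18 and 24 h rather than exactly 24 h; 100% = carrier-treated control wells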); conditions: SK-BR-3 viability, CellTiter-Glo luminescence, at 10 µM, stronger effect = lower value
[4] = HUVEC growth inhibition – cell-based, human, primary screen (AID 575;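 active = viability at or below 30% in both replicate assays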;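 note: 100% = median of untreated cell wells with 0.1% DMSO on each plate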); conditions: HUVEC proliferation, CellTiter-Glo luminescence, 72 h; at 10 µM; stronger effect = lower value
[5] = H69AR cell proliferation blockers – human, duplicate replicates, primary screen (AID 580;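 active = viability at or under a set limit in both replicates, limit being median viability minus 3 SD, cut at about 48% in these data, passing the limit was not always enough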;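 note: 100% = mean luminescence of untreated wells and 0% = no signal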); conditions: H69AR lung tumor cells viability, ATP luminescence, 72 h; at 10 µM; stronger effect = lower value
[6] = MRP1 drug-resistance reversers in H69AR cells – cell-based, doxorubicin co-treatment, pilot screen (AID 601;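 active = viability loss from added drug above about 55%, and viability with drug at most 40%, in both replicates, limit read from the data, passing the limit was not always enough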); conditions: CellTiter-Glo, 72 h, at 10 µM; for differential viability (reversal): stronger effect = higher value
[7] = yeast transport mutant growth inhibition pilot in 384-well plates, post-Golgi transport modulator project (AID 636; in the data active = inhibition above about 31%); conditions: absorbance 615 nm, about 18 h, stronger effect = higher value
[8] = growth suppression of yeast trafficking mutant, preliminary HTS, modulators of trafficking downstream of Golgi apparatus project, 1536-format plate, OD 615 nm (AID 637; in the data active = inhibition above about 30%); conditions: yeast transport mutant growth, absorbance 615 nm, 18 h; stronger effect = higher value
[9] = S. cerevisiae growth inhibition in permissive medium (OD615), pilot counter-assay for S. cerevisiae lifespan shortening project, permissive growth control (AID 705;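 active = growth inhibition above 25% in both replicates, a cutoff set 3 SD above the mean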); conditions: OD615, 24 h, at 10 µM, stronger effect = higher value
[10] = S. cerevisiae growth inhibition in restrictive medium, OD615, pilot screen, restrictive growth control, yeast lifespan reduction project (AID 706;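 active = growth inhibition above a set limit, 3 SD over mean compound inhibition, in both replicates, cut at about 43% in these data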;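 note: modified DeaD lifespan yeast strain shifted to restrictive glucose medium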); conditions: OD615, 48 h, at 10 µM, stronger effect = higher value
[11] = doxorubicin toxicity protection in MRP-1 cells – H69AR cells, CellTiter-Glo, duplicate, MRP-1 activator project, pilot screen (AID 807;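 active = viability increase at or above a cutoff of the median across tested compounds plus 3 SD, cut at about 8.5% in these data, passing the limit was not always enough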;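 note: compound pretreatment 18-22 h then 72 h combined with doxorubicin; 0% = doxorubicin alone and 100% = vehicle without doxorubicin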); conditions: H69AR viability with doxorubicin, CellTiter-Glo luminescence; at 10 µM; stronger effect = higher value
[12] = viability of HCT116 without oncogenic beta-catenin – human colon tumor cells, pilot screen (AID 823;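 active = cell viability at or below a set limit in both duplicate runs, the limit being the all-compound median minus 4 SD, cut at about 23% in these data, passing the limit was not always enough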;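 note: 0% = wells killed by 20 µM Hyamine and 100% = untreated DMSO cell wells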); conditions: HCT116 beta-catenin knockout viability, CellTiter-Glo, 60 h; at 10 µM; stronger effect = lower value
[13] = viability of PTEN-null HCT116 cells – cell-based, HCT116 clonal line, CellTiter-Glo, pilot screen (AID 824;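 active = viability at or below 27.92% in each of two runs, the all-compound median minus 4 SD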;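 note: 0% = 20 µM Hyamine control and 100% = vehicle cell control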); conditions: HCT116 PTEN-deleted viability, 60 h, at 10 µM, stronger effect = lower value
[14] = RAM pathway blockade in budding yeast – dse1pr::URA3 reporter, 5-FOA selection, pilot screen (AID 869;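 active = inhibition over a set limit, the all-compound mean plus 3 SD, in both replicate runs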;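 note: 0% = DMSO wells with no growth and 100% = 10 µM 1-NA-PP1 with full growth; RAM network block rescues cells from 5-FOA so hits raise OD615 growth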); conditions: S. cerevisiae dse1pr::URA3 5-FOA growth, OD615, 2 d; at 10 µM; stronger effect = higher value; strain carries analog-sensitive mutant Cbk1 kinase
[15] = RAM signaling pathway blockade in yeast – S. cerevisiae, Pdr1DBD-CYC8 efflux-inhibited sensitized strain, primary screen (AID 1298);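 note: 0% = DMSO untreated cells without growth and 100% = 10 µM 1-NA-PP1 full growth; higher means more yeast growth rescued from 5-FOA killing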; conditions: S. cerevisiae cbk1-as DSE1-URA3 strain, 5-FOA growth OD615, 2 d; at 50 µM; stronger effect = higher value
[16] = H69AR cells + 2 uM doxorubicin, measured here: viability with 2 uM doxorubicin, stronger effect = lower value
[17] = H69AR cells, compound alone cytotoxicity

Sequence of Receptor tyrosine-protein kinase erbB-2 (Homo sapiens) (P04626 whole entry, looked up): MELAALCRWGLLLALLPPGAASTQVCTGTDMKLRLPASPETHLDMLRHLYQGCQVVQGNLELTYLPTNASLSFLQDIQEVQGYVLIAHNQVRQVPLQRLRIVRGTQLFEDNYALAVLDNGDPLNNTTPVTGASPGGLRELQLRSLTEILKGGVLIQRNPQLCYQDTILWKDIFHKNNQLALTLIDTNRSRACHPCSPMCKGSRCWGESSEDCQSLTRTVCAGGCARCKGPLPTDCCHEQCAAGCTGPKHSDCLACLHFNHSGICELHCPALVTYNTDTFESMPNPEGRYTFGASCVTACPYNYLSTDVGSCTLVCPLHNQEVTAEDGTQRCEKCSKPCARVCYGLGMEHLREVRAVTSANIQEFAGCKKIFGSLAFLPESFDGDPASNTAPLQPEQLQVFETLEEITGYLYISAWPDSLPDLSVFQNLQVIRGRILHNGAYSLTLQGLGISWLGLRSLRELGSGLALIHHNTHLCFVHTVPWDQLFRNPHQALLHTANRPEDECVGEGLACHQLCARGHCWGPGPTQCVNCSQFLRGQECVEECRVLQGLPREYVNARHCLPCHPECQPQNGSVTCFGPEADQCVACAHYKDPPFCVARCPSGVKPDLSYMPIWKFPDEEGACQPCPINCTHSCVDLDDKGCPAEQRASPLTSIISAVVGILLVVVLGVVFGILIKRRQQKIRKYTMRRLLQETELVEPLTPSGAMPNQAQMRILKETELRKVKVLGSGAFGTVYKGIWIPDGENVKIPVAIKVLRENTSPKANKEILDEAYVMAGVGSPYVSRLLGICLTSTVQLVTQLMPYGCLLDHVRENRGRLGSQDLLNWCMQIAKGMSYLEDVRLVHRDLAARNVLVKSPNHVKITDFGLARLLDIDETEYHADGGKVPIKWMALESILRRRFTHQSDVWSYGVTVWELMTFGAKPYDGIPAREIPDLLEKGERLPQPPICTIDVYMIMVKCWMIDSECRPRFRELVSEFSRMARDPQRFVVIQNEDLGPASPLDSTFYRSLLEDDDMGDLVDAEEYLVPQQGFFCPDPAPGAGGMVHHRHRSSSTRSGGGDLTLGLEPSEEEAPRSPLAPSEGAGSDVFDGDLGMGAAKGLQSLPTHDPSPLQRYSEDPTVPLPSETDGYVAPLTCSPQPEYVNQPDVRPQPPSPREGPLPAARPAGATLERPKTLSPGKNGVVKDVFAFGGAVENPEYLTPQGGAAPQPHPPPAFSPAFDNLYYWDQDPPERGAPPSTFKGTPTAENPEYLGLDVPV

Row | Structure (SMILES) | viability [1] [%] | Her2 level [2] | viability [3] | viability [4] | viability [5] | differential viability (reversal) ([6]; H69AR cells + 2 uM doxorubicin) | viability [6, 16] [%] | viability [6, 17] [%] | inhibition [7] | inhibition [8] | growth inhibition [9] | growth inhibition [10] | viability increase [11] | viability [12] | viability [13] | inhibition [14] | RAM network inhibition [15]
1 | CCOc1ccc(NC(=O)C(C)Sc2nnc(C)n2C)cc1 (stereo not given) | 92 | 126% (inactive) | 92% (inactive) | 97.6% (inactive) | 98.8% (inactive) | 2.75% (inactive) | 96.1 | 98.8 | -1.33% (inactive) | -1.17% (inactive) | -3.46% (inactive) | 3.31% (inactive) | -0.82% (inactive) | 95.7% (inactive) | 93.9% (inactive) | 0.705% (inactive) | -0.63% (inactive)
2 | COc1ccc(C(=O)Nc2nncs2)c(OC)c1 | 95.5 | 112% (inactive) | 95.5% (inactive) | 93.1% (inactive) | 96.9% (inactive) | 6.36% (inactive) | 90.5 | 96.9 | -3.46% (inactive) | 3.33% (inactive) | -4.15% (inactive) | -11.7% (inactive) | -0.64% (inactive) | 102% (inactive) | 93.9% (inactive) |  | 5.61% (inactive)
3 | COc1ccc(N2CCN(c3oc(COc4ccccc4Cl)nc3C#N)CC2)cc1 | 109 | 105% (inactive) | 109% (inactive) | 104% (inactive) | 92.3% (inactive) | 8.78% (inactive) | 83.6 | 92.3 | -6.23% (inactive) | -4.75% (inactive) | -2.64% (inactive) | -5.2% (inactive) | 2.27% (inactive) | 65.7% (inactive) | 64.9% (inactive) |  | 4.12% (inactive)
4 | COc1ccc(C2c3c(oc4ccccc4c3=O)C(=O)N2c2ccc(C)cn2)cc1OC (stereo not given) | 83 | 126% (inactive) | 83% (inactive) | 98.6% (inactive) | 94.3% (inactive) | 23.3% (inactive) | 71 | 94.3 | -0.9% (inactive) | -7.5% (inactive) | -7.72% (inactive) | -0.265% (inactive) | -2.66% (inactive) | 89% (inactive) | 82.2% (inactive) |  | 11.6% (inactive)
5 | CC1=C(C(N)=O)C(c2ccccn2)n2nc(-c3ccccc3Cl)nc2N1 (stereo not given) | 98 | 114% (inactive) | 98% (inactive) | 103% (inactive) | 91.6% (inactive) | 6.15% (inactive) | 85.4 | 91.6 | -2% (inactive) | -4.17% (inactive) | -13.8% (inactive) | -3.02% (inactive) | -2.25% (inactive) | 101% (inactive) | 91.7% (inactive) | 1% (inactive) | 3.22% (inactive)
6 | COCCn1c(=N)c(C(=O)NCCc2ccccc2)cc2c(=O)n3cccc(C)c3nc21 | 63.5 | 69% (inactive) | 63.5% (inactive) | 86.6% (inactive) | 92.5% (inactive) | 15.7% (inactive) | 76.8 | 92.5 | -0.38% (inactive) | -8.83% (inactive) | 1.32% (inactive) | -10.6% (inactive) | -4.45% (inactive) | 66.8% (inactive) | 68.5% (inactive) | 0.64% (inactive) | 0.2% (inactive)
7 | COc1ccc(C2CC(c3cccs3)n3nc(N)nc3N2)cc1 (stereo not given) | 113 | 102% (inactive) | 113% (inactive) | 89.3% (inactive) | 91.4% (inactive) | 7.99% (inactive) | 83.4 | 91.4 | -2.4% (inactive) | -6.39% (inactive) | 2.05% (inactive) | 17% (inactive) | -1.71% (inactive) | 94.2% (inactive) | 82.2% (inactive) | 0.275% (inactive) | 8.26% (inactive)
8 | CCCCOC(=O)Nc1nc2ccc(OC)cc2s1 | 94 | 92% (inactive) | 94% (inactive) | 92.3% (inactive) | 99.7% (inactive) | 16.4% (inactive) | 83.3 | 99.7 | -6.08% (inactive) | -6.17% (inactive) | -8.06% (inactive) | -16.4% (inactive) | 2.27% (inactive) | 96.3% (inactive) | 93.7% (inactive) |  | 7.75% (inactive)
9 | Cc1ccc(N(C(=O)c2ccncc2)C2C=CS(=O)(=O)C2)cc1 (stereo not given) | 108 | 110% (inactive) | 108% (inactive) | 101% (inactive) | 103% (inactive) | 5.2% (inactive) | 97.5 | 103 | 0.51% (inactive) | 7.33% (inactive) | -8.7% (inactive) | -14% (inactive) | 0.88% (inactive) | 93.8% (inactive) | 98.4% (inactive) |  | 5.22% (inactive)
10 | COC(=O)c1ccsc1NC(=O)CN1C(=O)CCC1=O | 83.5 | 121% (inactive) | 83.5% (inactive) | 83.1% (inactive) | 91.6% (inactive) | 22.4% (inactive) | 69.2 | 91.6 | -1.33% (inactive) | 15.7% (inactive) | -2.7% (inactive) | -9.07% (inactive) | -1.57% (inactive) | 100% (inactive) | 98.7% (inactive) | -0.08% (inactive) | 0.15% (inactive)
